Screening data as filed in PubChem.
Shiga inhibitor – Shiga toxin inhibition | Vero cells, Shiga toxin protein synthesis inhibition reporter | inhibition, % at 38.7 µM | 290,000 compounds, 9.2% hits | AID 2315; in the data active = inhibition mostly above about 28%, no sharp cut-off; inactive = mostly below about 43%; note: 0% is about no effect
MARV entry inh – inhibitors of Marburg virus binding or cell entry | Marburg virus pseudotyped entry inhibition, cell reporter | Potency, µM (top dose mostly 37.8 µM), inactives show at the highest dose activity change, negative = inhibition, hits mostly inhibitors | 300,000 compounds, 1.8% hits | AID 540276; calls by dose curve; tested in HEK293 cells; note: potency is the fitted concentration of half-maximal effect; % is set by controls: 0 for no effect and ±100 for the full control effect
Lassa entry inh – Lassa virus entry inhibition; Lassa virus pseudotype entry inhibition, cell reporter; 300,000 compounds, 1.2% hits; Potency, µM (doses to about 37.9 µM), inactives show at the top dose activity change, negative = inhibition, hits mostly inhibitors; calls by dose curve; tested in HEK293 cells; note: potency is the fitted concentration of half-maximal effect; % is set by controls: 0 for no effect and ±100 for the full control effect; nearly all actives have a fitted effect of over 50% in size
Cycloheximide cs – affects cycloheximide protein synthesis inhibition readout, counter-screen. cell reporter, cycloheximide protein synthesis inhibition counterscreen. max response, %. 300,000 compounds, 12% hits. AID 2314; in the data active = max response mostly above about 13%, no sharp cut-off; inactive = mostly below about 14%; note: read at 38.3 µM for the half of the compounds with a filed dose; 0% is about no effect
Active calls of the source: *; u = inconclusive; x = not tested or not shown; + = active, no number; [ ] = dose if it differs, or a comment. Only some compounds are listed: those with a hit (about 12% of all), similar ones and a draw of the others.

SMILES	Shiga inhibitor	MARV entry inh	Lassa entry inh	Cycloheximide cs
Cc1c(Cl)cccc1NC(=O)CCn1c(=O)c2cccn2c2ccccc21	x	x	-19.4%[46.1 µM]	x
CCCCn1cnc2cc(NC(=O)c3cc(OC)c(OC)c(OC)c3)ccc21	x	4.0%[46.1 µM]	15.3%[46.1 µM]	x
O=C(O)C[C@H]1SC(=Nc2cccc(C(F)(F)F)c2)NC1=O	x	-21.6%[46.1 µM]	x	x
CC(O)c1nc2ccccc2n1CC(=O)Nc1ccc2c(c1)OCCO2 (centres undefined)	27.3	u	0.5%[46.1 µM]	26.5*
CCOc1c(OC(C)=O)ccc(/C=C/c2ccc3cccc(OC(C)=O)c3n2)c1[N+](=O)[O-]	+	9.9%	u	43.4*
Cc1ccc2c(c1)NC(=O)c1cccnc1N2	96.7	-13.7%	u	50.5*
CC(=O)c1ccc(N2CCCCCC2)c(F)c1	29.4	u	-8.6%	13.3
Cc1nn(-c2ccc(C(=O)OC(C)C)cc2)c(C)c1[N+](=O)[O-]	61.9*	u	u	31.5*
COc1ccc(CCOC(=O)c2cccc(NC(C)=O)c2)cc1	52.1*	-14.6%[46.1 µM]	-11.6%[46.1 µM]	36.2*
Cc1sc(NC(=S)Nc2ccc(F)cc2)c(C(N)=O)c1C	48.2	-1.1%[46.1 µM]	-17.1%	-0.9
C/C(CC(=O)Nc1ccc([N+](=O)[O-])cc1)=N\NC(=O)c1ccccc1O	x	x	x	24.1*
CN(C(=O)CNC(=O)c1ccc(Br)o1)C1CCCCC1	78.2*	1.7%	4.0%	20.8*
O=C(OCn1ncc(Br)c(Br)c1=O)c1ccccc1Cl	-23.6	10µM*	11.2µM*	12.5
CCOC(=O)N1CCC(NC(=O)Cn2ncc3ccccc32)CC1	-3.1	-4.9%	1.2%	-2.8
N/C(=N\OC(=O)Cc1ccc(-c2ccccc2)cc1)c1cccc([N+](=O)[O-])c1	-18.6	-1.6%	2.3%	-1.6
N#Cc1nc(-c2ccccc2)oc1NCc1ccco1	+	x	x	23.5*
O=C1Nc2ccc(Br)cc2/C1=C/c1ccc(C(=O)O)cc1	-2.6	x	x	-5.8
CS(=O)(=O)N1CCN(c2nc(-c3ccccc3)cs2)CC1	64.4	15.2%	u	27.4*
Cc1ccc(N=c2oc3cc(O)ccc3cc2C(N)=O)cc1	80.9*	u	u	56.3*
Cc1ccc2c(c1)c(=O)c(C(=O)c1ccc3c(c1)OCO3)cn2Cc1ccc(Cl)cc1	x	u	-16.9%[46.1 µM]	x
COc1cc(OC)c(NC(=O)CN2CCCN(Cc3ccccc3C)S2(=O)=O)cc1Cl	x	x	-6.4%[46.1 µM]	x
COc1ccc(-c2cn(CCCOCc3ccccc3)nn2)cc1	24.7*	x	x	16.4*
Cc1ccc(-c2nc3ccccc3[nH]2)cc1NC(=O)COc1ccccc1[N+](=O)[O-]	x	-17.3%[46.1 µM]	u	x
CC1CN=C(N(C(=O)Nc2ccccc2)C(C)c2ccccc2)S1 (centres undefined)	46.5	x	x	13.3*
O=C(N/N=C\c1c(O)ccc2ccccc12)c1ccc(Cn2cccn2)o1	-3.2	5.8µM*	13µM*	-2.4
SMILES	Shiga inhibitor	MARV entry inh	Lassa entry inh	Cycloheximide cs
CC(C)Oc1ccc(C(=O)NC2=NCCS2)cc1	57.4	8.91µM*	u	19.6*
Cc1ccccc1-c1noc(-c2cc(C(C)C)[nH]n2)n1	x	x	16.4%[46.1 µM]	x
O=C(Nc1nc(-c2cccs2)cs1)C1=COCCO1	67.8*	u	u	39.8*
O=[N+]([O-])c1ccc(S(=O)Cc2ccccc2)c([N+](=O)[O-])c1 (centres undefined)	x	u	11.2µM*	x
Cc1ccc(C(=O)N2CCN(c3ccc(NC(=O)c4ccc(Br)o4)cc3)CC2)cc1	-23.7	u	u	-3.2
Cc1[nH]n(C(N)=S)c(=O)c1N=Nc1ccc(S(=O)(=O)N2CCCCCC2)cc1	46.0	5.2%	16.1%	13.8
CC(=O)Nc1cccc(NC(=O)CCc2ccccc2)c1	138.5*	11.8%	0.8%	24.0
Cc1ccc2nc(/C(C#N)=C\c3ccc([N+](=O)[O-])o3)[nH]c2c1	15.8	18.3µM*	3.26µM*	33.2
Cc1cc(C(=O)CSc2nnc(-c3ccco3)o2)c(C)n1-c1ccc2c(c1)OCCO2	7.2	-15.2%	u	4.3
Cc1c(C(=O)NCc2ccccn2)oc2ccc(Br)cc12	x	21.3%	20.3%	x
COc1ccc(CCN(C)C2CCCN(C(=O)c3sccc3C)C2)cc1OC (centres undefined)	-6.0	9.4%	-12.6%	10.6
O=C(CSc1ncc(-c2ccc(F)cc2)n1Cc1ccco1)Nc1ccc2c(c1)OCO2	110.2*	u	u	39.5*
Cc1nc(CS(=O)(=O)c2ccc(Cl)cc2)cc(Sc2ccccc2Cl)n1	18.9	u	u	-2.6
Cc1cc(C)nc(NC(=S)Nc2cccc(F)c2)c1	20.1	2.7%	0.5%	3.0
N#CC(c1ccc(Cl)cc1)c1ccc2c(C(F)(F)F)cc(C(F)(F)F)nc2n1 (centres undefined)	-5.4	3.16µM*	2.82µM*	-1.8
Clc1cccc(Cl)c1Cn1cnc2c(N3CCCCCC3)ncnc21	-12.7	4.61µM*	7.3µM*	-0.8
O=C(O)CSc1cc(C(=O)c2ccccc2O)cn2c(=O)c3c4c(sc3nc12)CCCC4	-5.1	-22.9%[46.1 µM]	u	-6.9
